# Source: the supplement of paper PMC8728848
# The sample as a whole holds a higher share of the strongest signals than the screen did.
# How the values were obtained:
# Assay in all cases: glycan array binding signal (z-score within array); higher = stronger binding
# Settings in all cases: glycan notation: IUPAC condensed, linker removed
# [1] = molecular target: Fuc(a1-2)Gal(b1-3)GlcNAc(b1-2)Man(a1-3)[Fuc(a1-2)Gal(b1-3)GlcNAc(b1-2)Man(a1-6)]Man(b1-4)GlcNAc(b1-4)[Fuc(a1-6)]GlcNAc
# How it was run: (§1)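 The Consortium for Functional Glycomics database supplied 3228 glycan arrays, of which those lacking an available protein sequence were dropped. The binding signal, a within-array Z-score, was averaged across arrays of the same protein sequence and across linkers. Negative scores can be read as non-binding.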
# [2] = molecular target: Fuc(a1-2)Gal(b1-4)Fuc(a1-3)]GlcNAc(b1-2)Man(a1-3)[Fuc(a1-2)Gal(b1-4)[Fuc(a1-3)]GlcNAc(b1-2)Man(a1-6)]Man(b1-4)GlcNAc(b1-4)GlcNAc
# How it was run: as §1
# [3] = molecular target: Fuc(a1-2)Gal(b1-4)Glc6S
# How it was run: as §1
# [4] = molecular target: Fuc(a1-2)Gal(b1-4)GlcNAc(b1-3)[Fuc(a1-3)[Gal(b1-4)]GlcNAc(b1-6)]Gal(b1-4)Glc
# How it was run: as §1
# [5] = molecular target: Fuc(a1-2)[Gal(a1-3)]Gal(b1-4)GlcNAc(b1-2)Man(a1-3)[Fuc(a1-2)[Gal(a1-3)]Gal(b1-4)GlcNAc(b1-2)Man(a1-6)]Man(b1-4)GlcNAc(b1-4)[Fuc(a1-6)]GlcNAc
# How it was run: as §1
# [6] = molecular target: Fuc(a1-2)[GalNAc(a1-3)]Gal(b1-4)GlcNAc(b1-3)Gal(b1-4)GlcNAc(b1-3)Gal(b1-4)GlcNAc
# How it was run: as §1
# [7] = molecular target: Fuc(a1-3)[Gal(b1-4)]GlcNAc(b1-6)[Gal(b1-3)GlcNAc(b1-3)]Gal(b1-4)Glc
# How it was run: as §1
# [8] = molecular target: Fuc(a1-3)[GalNAc(b1-4)]GlcNAc6S
# How it was run: as §1
# [9] = molecular target: Gal(b1-3)Gal(b1-4)GlcNAc(b1-2)Man(a1-3)[Gal(b1-3)Gal(b1-4)GlcNAc(b1-2)Man(a1-6)]Man(b1-4)GlcNAc(b1-4)GlcNAc
# How it was run: as §1
# [10] = molecular target: Gal(b1-3)GalNAc(b1-4)[Neu5Ac(a2-3)]Gal(b1-4)Glc
# How it was run: as §1
# [11] = molecular target: Gal(b1-3)GlcNAc(b1-3)Gal(b1-4)GlcNAc
# How it was run: as §1
# [12] = molecular target: Gal(b1-4)Glc6S
# How it was run: as §1
# [13] = molecular target: Gal(b1-4)GlcNAc(b1-2)Man(a1-3)[Gal(b1-4)GlcNAc(b1-2)Man(a1-6)]Man(b1-4)GlcNAc(b1-4)GlcNAc
# How it was run: as §1
# [14] = molecular target: Gal(b1-4)GlcNAc(b1-2)Man(a1-3)[Gal(b1-4)GlcNAc(b1-2)Man(a1-6)]Man(b1-4)GlcNAc(b1-4)[Fuc(a1-6)]GlcNAc
# How it was run: as §1
# [15] = molecular target: Gal(b1-4)GlcNAc(b1-3)Gal(b1-4)Glc
# How it was run: as §1
# [16] = molecular target: Gal(b1-4)GlcNAc(b1-3)Gal(b1-4)GlcNAc(b1-2)Man(a1-3)[Gal(b1-4)GlcNAc(b1-3)Gal(b1-4)GlcNAc(b1-2)Man(a1-6)]Man(b1-4)GlcNAc(b1-4)GlcNAc
# How it was run: as §1
# [17] = molecular target: Gal(b1-4)GlcNAc(b1-3)Gal(b1-4)GlcNAc(b1-3)Gal(b1-4)GlcNAc(b1-2)Man(a1-3)[Gal(b1-4)GlcNAc(b1-3)Gal(b1-4)GlcNAc(b1-3)Gal(b1-4)GlcNAc(b1-2)Man(a1-6)]Man(b1-4)GlcNAc(b1-4)GlcNAc
# How it was run: as §1
# [18] = molecular target: Gal(b1-4)GlcNAc(b1-3)Gal(b1-4)GlcNAc(b1-3)Gal(b1-4)GlcNAc(b1-2)Man(a1-3)[Gal(b1-4)GlcNAc(b1-3)Gal(b1-4)GlcNAc(b1-3)Gal(b1-4)GlcNAc(b1-2)Man(a1-6)]Man(b1-4)GlcNAc(b1-4)[Fuc(a1-6)]GlcNAc
# How it was run: as §1
# [19] = molecular target: Gal(b1-4)GlcNAc(b1-3)Gal(b1-4)GlcNAc(b1-3)Gal(b1-4)GlcNAc(b1-2)[Gal(b1-4)GlcNAc(b1-3)Gal(b1-4)GlcNAc(b1-3)Gal(b1-4)GlcNAc(b1-6)]Man(a1-6)[Gal(b1-4)GlcNAc(b1-3)Gal(b1-4)GlcNAc(b1-3)Gal(b1-4)GlcNAc(b1-2)Man(a1-3)]Man(b1-4)GlcNAc(b1-4)[Fuc(a1-6)]GlcNAc
# How it was run: as §1
# [20] = molecular target: Gal(b1-4)GlcNAc(b1-3)Gal(b1-4)GlcNAc(b1-3)Gal(b1-4)GlcNAc(b1-3)Gal(b1-4)GlcNAc(b1-3)Gal(b1-4)GlcNAc(b1-2)Man(a1-3)[Gal(b1-4)GlcNAc(b1-3)Gal(b1-4)GlcNAc(b1-3)Gal(b1-4)GlcNAc(b1-3)Gal(b1-4)GlcNAc(b1-3)Gal(b1-4)GlcNAc(b1-2)Man(a1-6)]Man(b1-4)GlcNAc(b1-4)GlcNAc
# How it was run: as §1
# [21] = molecular target: Gal(b1-4)GlcNAc(b1-3)Gal(b1-4)GlcNAc(b1-3)[Gal(b1-4)GlcNAc(b1-3)Gal(b1-4)GlcNAc(b1-6)]GalNAc
# How it was run: as §1
# [22] = molecular target: Gal(b1-4)GlcNAc(b1-6)[Gal(b1-4)GlcNAc(b1-3)]GalNAc
# How it was run: as §1
# [23] = molecular target: Gal3S4S(b1-4)GlcNAc
# How it was run: as §1
# [24] = molecular target: Gal4S(b1-4)GlcNAc
# How it was run: as §1
# [25] = molecular target: GalNAc(a1-3)GalNAc(b1-3)Gal(a1-4)Gal(b1-4)Glc
# How it was run: as §1
# [26] = molecular target: GalNAc(b1-3)GalNAc
# How it was run: as §1
binder,measurement,setting,value
"BabA (Helicobacter pylori), O52269_HELPY (protein) AEDDGFYMSAGYQIGEAAQMVKNTKGIQELSDNYENLSNLLTRYSTLNTLIKLSADPSAVNAARENLGASAKNLIGDTKNSPAYQAVLLAINAAVGFWNVVGYVTQCGGNANGQKSTSSTTIFNNEPGYRSTSITCSLNGHMPGYYGPMSIENFKKLNEAYQILQTALKNGLPALKENNGTVNVTYSYTCSGEGNDNCSLQTTGVTNQNNGTKTETQTIDGKSVTTTISSKVVDSQ",glycan array binding signal (z-score),[1],-0.237
same,glycan array binding signal (z-score),[2],3.3
same,glycan array binding signal (z-score),[3],0.321
same,glycan array binding signal (z-score),[4],-0.3
same,glycan array binding signal (z-score),[5],-0.046
same,glycan array binding signal (z-score),[6],-0.054
same,glycan array binding signal (z-score),[7],0.017
same,glycan array binding signal (z-score),[8],-0.664
same,glycan array binding signal (z-score),[9],0.28
same,glycan array binding signal (z-score),[10],0.035
same,glycan array binding signal (z-score),[11],-0.811
same,glycan array binding signal (z-score),[12],-0.359
same,glycan array binding signal (z-score),[13],-0.732
same,glycan array binding signal (z-score),[14],0.092
same,glycan array binding signal (z-score),[15],-0.535
same,glycan array binding signal (z-score),[16],4.08
same,glycan array binding signal (z-score),[17],4
same,glycan array binding signal (z-score),[18],2.03
same,glycan array binding signal (z-score),[19],2.31
same,glycan array binding signal (z-score),[20],3.86
same,glycan array binding signal (z-score),[21],4.39
same,glycan array binding signal (z-score),[22],-0.568
same,glycan array binding signal (z-score),[23],0.144
same,glycan array binding signal (z-score),[24],0.875
same,glycan array binding signal (z-score),[25],-0.709
same,glycan array binding signal (z-score),[26],-0.807
